# Screening data (PubChem BioAssay)
# This is a sample that favours compounds with a hit; in the whole collection about 2.6% have one here.
# PfM18AAP inh = PfM18AAP inhibitors, malaria aminopeptidase, primary screen, biochemical, QFRET, recombinant enzyme | H-Glu-NHMec fluorogenic cleavage | inhibition, % at 7.35 µM | 1.2% of 290,000 active | AID 1822, 2009;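 active = inhibition above the campaign mean inhibition over all tested compounds plus 3 SD, cut at about 28% in these data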;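 note: 0% = plate median of test compound wells and 100% = 2 mM ZnCl2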
# Granule exo inh = LAMP-1 surface exposure blockers, TALL-104 cells – cell-based, flow cytometry, MLPCN library, primary screen | inhibition, % at 10 µM | 0.66% of 360,000 active | AID 651702, 2012 | TALL-104 LAMP-1 surface exposure; cells stimulated with thapsigargin and PMA;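 active = inhibition above about 55%, limit read from the data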
# Rce1 inh = yeast Rce1p protease inhibitors, primary screen, biochemical, fluorescence, cell-free homogeneous; CAAX prenyl protease 2 (Saccharomyces cerevisiae (strain ATCC 204508 / S288c)), Q03530; yeast membranes, quenched prenylated peptide cleavage fluorescence; AID 2563, 2010; calls only; 0.27% of 290,000 active;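 active = fall in fluorescence gain of 50% or more versus controls, with final raw signal at or below 3038400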;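 note: plate controls were neutral control wells for no effect and wells lacking membranes for full effect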
# Platelet DG rel = inhibitors of platelet dense granule secretion, primary screen, cell-based, MLPCN, human platelets. inhibition, %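 (compounds screened at 7.5 µM in platelet-rich plasma)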. human platelet-rich plasma, SFLLRN dense granule ATP release, luminescence. 0.22% of 300,000 active. AID 1663, 2009;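 active = mean replicate score, as percent of positive control, at or above 50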
# ABHD5-PLIN5 inh = ABHD5-PLIN5 interaction inhibitors, primary screen, cell lysate, split luciferase complementation, luminescence | Split G. princeps luciferase complementation, 4 h | AID 602281, 2012 | 0.78% of 360,000 active | inhibition, % at 4 µM | Perilipin-5 (Homo sapiens) + 1-acylglycerol-3-phosphate O-acyltransferase ABHD5 (Homo …;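 active = inhibition above the mean inhibition across every tested compound plus 3 SD, cut at about 22% in these data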;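 note: 0% = DMSO only wells and the 100% control is not disclosed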
# Granule exo CP1 = inhibitors of lytic granule exocytosis, confirmation, TALL-104 cells, flow cytometry, Cherry Pick01; shares compounds with Granule exo inh; LAMP-1 externalization; stimulated with PMA plus thapsigargin; inhibition, % at 10 µM; 11% of 1,500 active; AID 651954, 2012; in the data active = inhibition above about 60%;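 note: 0% = stimulated vehicle wells and 100% = unstimulated wells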
# * = called active by the depositor; i = inactive; . = no result shown.
SMILES,PfM18AAP inh,Granule exo inh,Rce1 inh,Platelet DG rel,ABHD5-PLIN5 inh,Granule exo CP1
CN1CCC(O)(c2cccs2)C(C(=O)c2cccs2)C1 (stereo not drawn),-20.6,75.1*,i,.,6.2,-10.8
O=C1/C(=C\c2ccc(Cl)cc2Cl)N2CCC1CC2,-0.8,64.8*,i,13.4,3.0,-12.0
Cc1cccc(NP(=O)(Oc2ccccc2)Oc2ccccc2)c1C,0.0,58.4*,i,27.4,-1.4,-10.6
Cc1ncc([N+](=O)[O-])n1CCOc1nonc1N,6.0,-1.6,i,-4.7,-3.5,.
COC(=O)c1ccc(NC(=O)CSc2nc3ccc(N4C(=O)C5C6C=CC(C6)C5C4=O)cc3s2)cc1 (stereo not drawn),-2.3,80.7*,i,1.8,-9.0,84.7*
O=P(Nc1ccccc1)(Oc1ccccc1)Oc1ccccc1,-16.0,25.4,i,10.1,-7.2,.
COc1ccc(-n2nc(C(=O)NCC(=O)N3CCC4(CC3)OCCO4)c3ccccc3c2=O)cc1OC,-7.4,-13.6,i,0.2,8.3,.
C1=C(CCNCc2ccccc2)CCCC1,3.6,-2.0,i,3.3,4.9,.
CCCCN1CCC(O)(c2ccccc2)C(C(=O)c2ccccc2)C1 (stereo not drawn),-0.4,0.3,i,-0.5,1.3,.
COc1ccc(CC(=O)N(CCN(C)C)CC2CCCN(Cc3ccccc3F)C2)cc1 (stereo not drawn),-12.6,62.7*,i,-12.8,1.6,-12.1
CC(Cc1ccccc1)NCc1ccccc1O (stereo not drawn),-14.0,-0.8,i,-3.3,4.4,.
CC(Cc1ccccc1)NCC(=O)Nc1cc(N(C)C)nc2ccccc12 (stereo not drawn),2.2,61.5*,i,4.8,8.2,-14.4
COC(=O)C1=C(c2ccc(OC(F)(F)F)cc2)C[C@@H]2CC[C@H]1N2C(=O)NCCCOC(C)C,.,6.0,.,.,-0.6,.
CN(C)CCN(CC1CCCN(Cc2ccccc2F)C1)C(=O)Cc1ccccc1F (stereo not drawn),12.6,34.0,i,0.8,12.4,.
COC(=O)C1=C(c2ccc(C(C)=O)cc2)C[C@@H]2CC[C@H]1N2C(=O)NC1CCCCC1,.,65.4*,.,.,1.4,-12.6
CCOC(=O)[C@]12Cc3cc(Cl)ccc3[C@H]1N(Cc1ccccc1)C(=O)c1ccccc12,.,87.1*,.,.,2.0,-3.3
COC(=O)C1=C(c2ccc3ccccc3c2)C[C@@H]2CC[C@H]1N2C(=O)NC1CCCCC1,.,9.5,.,.,-3.2,.
CN(Cc1ccccc1)C(=O)CN1CCCC1=O,7.1,-6.8,i,-7.2,1.6,.
CC(C)CNC(=O)c1c(N)n(Cc2ccc3c(c2)OCO3)c2nc3ccccc3nc12,9.9,55.8*,i,-1.8,-29.6,80.8*
